Activation and Potency data for 37 compounds are collected here from PubChem BioAssay (NCATS).

Structures are written as SMILES. Values joined by “and” are separate entries in the source; they are usually repeats but may differ in a detail not shown here. Identical values can stand only once. Inconclusive results are not listed. Active and inactive are the calls of the source. Calls come from the whole dose curve; as a rule, active = well fitted activation curve with a large enough effect; inconclusive = small, poorly fitted or top-dose-only effect; inactive = no such curve, though single readings can be large or run the other way.
Potency is the fitted concentration of half-maximal effect.

The target of the experiment is Cellular tumor antigen p53 (Homo sapiens) (UniProt P04637). The experiment in a line: Primary qHTS for small molecule compounds that upregulate eGFP-tagged delta133p53alpha (in N-terminal) cells. (AID 2060322).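 For Activation: series mostly up to about 56 µM; 0% = DMSO vehicle and 100% = reference activator.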 Note: nearly all actives have a fitted effect of over 75% in size. The settings on record: NCI-H358 eGFP-delta133p53alpha fluorescence, 24 h; activation: hits give high values. An outline of the steps: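 NCI-H358 cells pre-induced 24 h with 10 ng/ml doxycycline to express N-terminal eGFP-delta133p53alpha, then dosed 24 h at 37C without doxycycline; fixed, Hoechst-stained, GFP intensity by laser scanning cytometry, normalized to DMSO (0%) and 57.5 uM 5-azacytidine (100%).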
Chain of Cellular tumor antigen p53 (Homo sapiens) (P04637 whole entry, looked up): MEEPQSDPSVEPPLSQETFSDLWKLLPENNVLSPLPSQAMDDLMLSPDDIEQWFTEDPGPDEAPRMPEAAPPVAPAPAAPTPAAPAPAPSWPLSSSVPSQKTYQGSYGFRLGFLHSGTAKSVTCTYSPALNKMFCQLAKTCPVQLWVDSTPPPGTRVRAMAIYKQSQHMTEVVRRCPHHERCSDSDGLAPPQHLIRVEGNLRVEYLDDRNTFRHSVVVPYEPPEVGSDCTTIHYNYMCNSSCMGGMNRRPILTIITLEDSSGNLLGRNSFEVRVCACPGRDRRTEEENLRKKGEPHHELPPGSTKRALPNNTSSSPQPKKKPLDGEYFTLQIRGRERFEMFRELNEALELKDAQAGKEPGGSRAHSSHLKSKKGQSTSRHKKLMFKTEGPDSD
On the technique in general: Quantitative high-throughput screening tests each substance at several concentrations.
Regarding `CC(=O)N[C@H]1[C@@H]([C@H](O)[C@H](O)CO)OC(C(=O)O)=C[C@@H]1N=C(N)N`, the activation was -10.7% (inactive).

Turning to `CC(C)c1cc2c(cc1S(=O)(=O)O)[C@@]1(C)CCC[C@@](C)(C(=O)O)[C@@H]1CC2`, the activation was -22% (inactive).

Regarding `CN(C)[C@@H]1C(=O)C(C(=O)NCN2CCCC2)=C(O)[C@@]2(O)C(=O)C3=C(O)c4c(O)cccc4[C@@](C)(O)C3C[C@@H]12` (some centres not stated), the activation is -13% (inactive).

`CC(C)N1[N]C(=C2C=c3cc(O)ccc3=N2)c2c(N)ncnc21`: the activation is 11.7% (inactive).

For the compound `CN(CCCN1c2ccccc2CCc2ccccc21)CC(=O)c1ccc(Cl)cc1`, the activation was -1.69% (inactive).

Take `CC(C)NCCCC1(C(N)=O)c2ccccc2-c2ccccc21`: the activation was 4.18% (inactive).

Turning to `NS(=O)(=O)c1cc(C(=O)NN2C[C@H]3[C@H]4CCC(C4)[C@H]3C2)ccc1Cl`, the activation is 0% (inactive).

As to `O=C(c1ccc(F)cc1)C1CCN(CCn2c(=S)[nH]c3ccccc3c2=O)CC1`, the activation was -8.47% (inactive).

In the case of `CC1(C)CO[C@@H](CC(=O)O)CN1`, the activation was -5.86% (inactive).

Consider `Cc1ccc(/C=N/n2c(-c3ccccc3)csc2=S)cc1`, for which the activation was 24.3% (inactive).

As to `O=C(CN1CCNCC1)NC1CCCCC1`, the activation was 7.53% (inactive).

For `CNC(=O)c1cccc(-c2ccc3c(N4CCOC[C@H]4C)nc(N4CCOC[C@H]4C)nc3n2)c1`, the activation was 19.5% (inactive).

For the compound `Cc1ncc(Cl)cc1NCc1ccc(C(=O)N[C@@H](CC2CCCC2)C(=O)NC2CC2)s1`, the activation was -39.1% (inactive).

For the compound `COc1ccccc1N1CCN(CCCCNC(=O)c2ccc(-c3ccc(C(C)=O)cc3)cc2)CC1`, the activation was -10.9% (inactive).

With `Cc1cn([C@@H]2O[C@H](CO)[C@@H](O)[C@H]2F)c(=O)[nH]c1=O`, the activation was 5.67% (inactive).

As to `C=CCn1c(=O)n([C@@H]2O[C@H](CO)[C@@H](O)[C@H]2O)c2nc(N)[nH]c(=O)c21`, the activation is -0.565% (inactive).

Consider `CN(C)CCN(Cc1ccsc1)c1ccccn1`, for which the activation is -27.6% (inactive).

`CC(O)Cn1cnc2c1c(=O)n(C)c(=O)n2C` (configuration not stated): the activation is 26.6% (inactive).

For `CC(C)=CCC1C(=O)N(c2ccccc2)N(c2ccccc2)C1=O`, the activation is -15.3% (inactive).

Consider `CCCCCC1Nc2cc(C(F)(F)F)c(S(N)(=O)=O)cc2S(=O)(=O)N1` (configuration not stated), for which the activation was -4.18% (inactive).

As to `CC(O)CCCCn1c(=O)c2c(ncn2C)n(C)c1=O` (configuration not stated), the activation is -16.4% (inactive).

Turning to `CN1Cc2cc(C(=O)N3CCC(C4CCNCC4)CC3)ccc2NC(CC(=O)O)C1=O` (configuration not stated), the activation is -16.7% (inactive).

Regarding `CCCCC(O)/C=C(C)/C=C/C=C/C(=O)N1CCCC1=O` (configuration not stated), the activation is 13.4% (inactive).

For `Cn1cc(C2=C(c3cn(CCCN)c4ccccc34)C(=O)NC2=O)c2ccccc21`, the Potency is 24.3 µM (active).

On to `O=C1CCCc2c(O)cccc21`, for which the activation is -14.1% (inactive).

Regarding `C[N+]12CCC(CC1)C(OC(=O)C(O)(c1ccccc1)c1ccccc1)C2` (configuration not stated), the activation is -8.47% (inactive).

Consider `CCCC(=O)O[C@]1(C(=O)CC)CC[C@H]2[C@@H]3CCC4=CC(=O)CC[C@]4(C)[C@H]3[C@@H](O)C[C@@]21C`, for which the activation is -20.9% (inactive).

Turning to `COc1ccc2cc1Oc1cc3c(cc1OC)CC[N+](C)(C)[C@H]3Cc1ccc(cc1)Oc1c(OC)c(OC)cc3c1[C@@H](C2)[N+](C)(C)CC3`, the activation is 13% (inactive).

Regarding `CNC(=O)c1c(I)c(NC(=O)CCCCC(=O)Nc2c(I)c(C(=O)O)c(I)c(C(=O)NC)c2I)c(I)c(C(=O)O)c1I`, the activation is -10% (inactive).

For `Fc1ccc(C(c2ccc(F)cc2)N2CCNCC2)cc1`, the activation was -8.47% (inactive).

Consider `CSc1nc2cc(Oc3cccc(Cl)c3Cl)c(Cl)cc2[nH]1`, for which the activation is -40.2% (inactive).

As for `O=C(C=Cc1ccc(CN(CCO)CCc2c[nH]c3ccccc23)cc1)NO`, the activation was 23.4% (inactive).

`O=C1O[C@H](CO)[C@@H](O)[C@H](O)[C@H]1O`: the activation is 6.69% (inactive).

`Cc1cccc(C)c1OCC(=O)N[C@@H](Cc1ccccc1)[C@@H](O)C[C@H](Cc1ccccc1)NC(=O)[C@H](C(C)C)N1CCCNC1=O`: the activation is -5.4% (inactive) and 28.8% (inactive).

As for `NS(=O)(=O)c1cc(C2(O)NC(=O)c3ccccc32)ccc1Cl` (configuration not stated), the activation was -33.3% (inactive).

As to `CN(C)C(=N)N=C(N)N`, the activation was 2.2% (inactive).

`CO[C@H]1C[C@@H]2CC[C@@H](C)[C@@](O)(O2)C(=O)C(=O)N2CCCC[C@@H]2C(=O)O[C@H]([C@H](C)C[C@@H]2CC[C@H](OCCO)[C@H](OC)C2)CC(=O)[C@H](C)C=C(C)[C@@H](O)[C@@H](OC)C(=O)[C@H](C)C[C@H](C)C=CC=CC=C1C`: the activation was 24.4% (inactive).
